Test results taken from PubChem BioAssay (NCI).
About 83,000 compounds went through this panel and 20% of them were active in at least one assay; those are over-represented in the sample as a whole.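 Percent growth is the endpoint: 0 to 100 indicates growth inhibition (40 means 60% inhibition), 0 means no net growth, and negative values indicate cell death.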 Values without a mark were called inactive. Calls of active or inactive are those of the source. Rule for the calls: active = growth percent below 10; inactive = the rest.

Columns and labels:
Test in all cases: NCI-60 one-dose screen, 48 h (100 = growth as untreated, 0 = no growth, -100 = all killed)
Settings in all cases: 10 µM unless noted
SK-MEL-2 melanoma = tested on: SK-MEL-2 melanoma
EKVX NSCLC = tested on: EKVX NSCLC
SN12C renal = tested on: SN12C renal
UO-31 renal = tested on: UO-31 renal
TK-10 renal = tested on: TK-10 renal
A498 renal = tested on: A498 renal
CCRF-CEM leukemia = tested on: CCRF-CEM leukemia
MOLT-4 leukemia = tested on: MOLT-4 leukemia
SR leukemia = tested on: SR leukemia
RPMI-8226 leukemia = tested on: RPMI-8226 leukemia
OVCAR-8 ovarian = tested on: OVCAR-8 ovarian
OVCAR-5 ovarian = tested on: OVCAR-5 ovarian
OVCAR-4 ovarian = tested on: OVCAR-4 ovarian
SK-OV-3 ovarian = tested on: SK-OV-3 ovarian
IGROV1 ovarian = tested on: IGROV1 ovarian
OVCAR-3 ovarian = tested on: OVCAR-3 ovarian
HS 578T breast = tested on: HS 578T breast
NCI/ADR-RES ovarian = tested on: NCI/ADR-RES ovarian

Structure (SMILES) | growth (SK-MEL-2 melanoma) | growth (EKVX NSCLC) | growth (SN12C renal) [%] | growth (UO-31 renal) | growth (TK-10 renal) | growth (A498 renal) | growth (CCRF-CEM leukemia) | growth (MOLT-4 leukemia) | growth (SR leukemia) | growth (RPMI-8226 leukemia) | growth (OVCAR-8 ovarian) | growth (OVCAR-5 ovarian) [%] | growth (OVCAR-4 ovarian) [%] | growth (SK-OV-3 ovarian) [%] | growth (IGROV1 ovarian) [%] | growth (OVCAR-3 ovarian) | growth (HS 578T breast) | growth (NCI/ADR-RES ovarian)
O=C1CCC(c2c(O)cc(O)c3c(=O)c(O)c(-c4ccc(O)c(O)c4)oc23)N1 (centres undefined) | 98.2% | 106% | 105 | 82.6% | 92.7% | 92.1% | 103% | 92.2% | 96.2% | 99.5% | 105% | 104 | 108 | 85.1 | 107 | 101% | 100% | 96.8%
C=CC(C)(O)CCC1C(=C)CCC2C(C)(C)CCCC12C (centres undefined) | 92.2% | 96.7% | 108 | 90.3% | 83.3% | 106% | 124% | 89.9% | 90.2% | 102% | 114% | 106 | 114 | 94.1 | 108 | 105% | 113% | 101%
Cc1ccc2[nH]c3nc4cccnc4c(C)c3c2c1 | 119% | 9.94% (active) | 88.4 | 62.8% | 38.7% | 92.7% | 85.9% | 81.9% | 2.59% (active) | 69.6% | 88.3% | 59.6 | 87.1 | 88 | 85.8 | 99.8% | 93.2% | 83.2%
O=C(O)c1ccc(-n2cc(/C=N/Nc3ccc(Cl)cc3)c(-c3ccc(F)c(F)c3)n2)cc1 | 75.5% | 59.7% | 93.2 | 46% | 94.1% | 49.9% | 32.3% | 37.6% | 68.9% | 24% | 86.6% | 83.7 | 80.3 | 100 | 79.2 | 75.2% | 84.5% | 73.1%
CC(C)CNCC(O)COc1ccc(C(C)(C)c2ccc(OCC(O)CNCC(C)C)cc2)cc1 (centres undefined) | -6.06% (active) | 69.4% | 67.5 | -32.2% (active) | 66.6% | 59.8% | 0.812% (active) | -35.8% (active) | -38.7% (active) | -9.88% (active) | 53.4% | 80.8 | 81 | 86.9 | 47.4 | 44.5% | 65.4% | 86.7%
COc1ccc(-c2ccc(NC(=O)Nc3ccc(Cl)c(C(F)(F)F)c3)c(C)n2)cc1 | 62.1% | 49.2% | 57.4 | 39.3% | 65.9% | 57.7% | 29.9% | 24.6% | 35.7% | 9.87% (active) | 57.4% | 89.1 | 45.1 | 68.1 | 52.9 | 27.6% | 77% | 49.8%
C/C(=N/O)c1ccc(NC(=O)Cn2nc(-c3ccc(Cl)cc3)nc2N)cc1 | 84.9% | 98.6% | 102 | 66% | 120% | 103% | 85.8% | 66.7% | 81.2% | 93.4% | 81.6% | 108 | 119 | 72.6 | 89.7 | 104% | 88.5% | 99.6%
COc1cc(NC(=O)c2cc(OC)c3ccn(C)c3c2)cc2c1C[C@]1(C)CC[C@@H](O)C(C)(C)[C@H]1O2 | 31.1% | 65.2% | 86.6 | 2.9% (active) | 90% | 1.9% (active) | 19.6% | 6.92% (active) | 19.2% | -16.6% (active) | 75.8% | 81.4 | 84.6 | 53 | 68 | 80.7% | 10.2% | 82.6%
Cc1nccc2c3ccc(OCc4cn(-c5ccc(Br)cc5)nn4)cc3n(CCCc3ccccc3)c12 | 107% | 68.9% | 66.9 | -73.5% (active) | 34.1% | 110% | 15% | 41.2% | -29.8% (active) | 8.43% (active) | 2.18% (active) | 49.6 | 63.2 | 90 | 60.4 | 104% | -6.57% (active) | -36.1% (active)
CCOC(=O)C1=C(N)Oc2cc(OC)ccc2C1c1ccc(F)c(F)c1 (centres undefined) | 11.8% | 40.1% | 47.1 | 44.2% | 63.3% | 4.52% (active) | 20.4% | 28.6% | 12.7% | 6.63% (active) | 36% | 56.9 | 69.4 | 22.8 | 54.1 | 17.7% | 28.4% | 25.5%
COc1ccc(NC(=O)COCCOCCNC[C@@H]2C(=O)O[C@H]3[C@H]2CC/C(COC(=O)OC/C2=C/CC[C@@]4(C)O[C@H]4[C@H]4OC(=O)[C@@H](CN(C)C)[C@@H]4CC2)=C\CC[C@@]2(C)O[C@@H]32)c(O)c1C(N)=O | 68.3% | 81.5% | 40 | 2.07% (active) | -0.421% (active) | 96.2% | -9.68% (active) | -5.18% (active) | 0.464% (active) | 38.4% | 32.4% | 91 | 31.3 | 79.4 | 26.6 | 0.0325% (active) | 79.2% | 101%
CN(C)CCCOc1c(Br)cc(/C=C/C(=O)N(C)CCc2cc(Br)c(OCCCN(C)C)c(Br)c2)cc1Br | 89.3% | 78.7% | 72.8 | 65.7% | 106% | 60.5% | 4.13% (active) | -1.09% (active) | -34.5% (active) | -23.6% (active) | 30.7% | 79.1 | 79.7 | 102 | 48.2 | 75.7% | 75.7% | 56.6%
O=C(c1ccccc1)[C@H]1[C@@H]2CCCN2[C@]2(C(=O)Nc3ccc(F)cc32)[C@]12C(=O)Nc1ccccc12 | 83.1% | 70.8% | 92 | 85.4% | 113% | 89.7% | 76.8% | 59.5% | 85.2% | 71.2% | 88.8% | 91.7 | 81.6 | 83.8 | 81.3 | 83.7% | 96.1% | 96.7%
Cc1cc(N2CCOCC2)nc(N(CCNc2ccnc3cc(Cl)ccc23)Cc2ccco2)n1 | 23.3% | 56.7% | 47.5 | 24.3% | 10.9% | 50.9% | -11.3% (active) | 5.1% (active) | -22.6% (active) | -21.6% (active) | 34.6% | 101 | 37.2 | 91.1 | 40.7 | -64.3% (active) | 64% | 50.8%
Cc1ccc(-c2nc3c(N=Nc4ccc(S(N)(=O)=O)cc4)c(N)nn3c(N)c2C#N)cc1 | 27% | 69.8% | 33.2 | 69% | 65.8% | 59.3% | 11.9% | 3.58% (active) | 28.9% | -16.4% (active) | 44.1% | 78.7 | 52.2 | 63.8 | 37.4 | 23.6% | 39.4% | 99.9%
CCCCNc1cc(C(=O)O)cc(S(N)(=O)=O)c1Oc1ccccc1 | 106% | 106% | 97.1 | 85.4% | 104% | 89.1% | 105% | 110% | 104% | 112% | 107% | – | 105 | 108 | 109 | 115% | 98.5% | 99.1%
CCc1c(C)c2cc3c(c(C)c2oc1=O)OCC(=O)N3 | 77.5% | 35.9% | 72.9 | 37.3% | 15.1% | 43.6% | 84.3% | 80.7% | 4.96% (active) | 90.9% | 74.6% | 77.9 | 79.5 | 78.6 | – | 73.8% | 59.5% | 75.1%
